# Assay results taken from the supplement of paper PMC6555819.
# Experiments:
# Test in all cases: PBM binding z-score (relative to random genomic background probes); higher = stronger binding; sequences stand for … in GC…GCGATTGACAGCGTAGAATGAAGG
# [1] = tested on: FXR:RXRa (NR concentration 270 nM, RXRa partner concentration 90 nM)
# Summary of the method: (§1)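 The probes on custom Agilent 4×180K protein-binding microarrays were double-stranded, with 34-nt variable regions bearing direct-repeat seeds, single-nucleotide variants, half-site ablations and random human genomic background sequences. Incubation lasted 1 h with ligand-free nuclear receptor dimers in PBS pH 7.4, 2% milk, 0.02% Triton X-100, 1 mM DTT, 0.2 mg/mL BSA and 0.4 mg/ml salmon testes DNA. Antibodies against each partner (one per run) detected bound dimers, and fluorescence scans were regression-normalized. Binding z-scores take the random background probes as reference.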
# [2] = tested on: LXRa:RXRa (NR concentration 270 nM, RXRa partner concentration 90 nM)
# Summary of the method: as §1
# [3] = tested on: LXRa homodimer (NR concentration 270 nM)
# Summary of the method: as §1
# [4] = tested on: LXRb:RXRa (NR concentration 270 nM, RXRa partner concentration 90 nM)
# Summary of the method: as §1
# [5] = tested on: LXRb homodimer (NR concentration 270 nM)
# Summary of the method: as §1
# [6] = tested on: PPARa:RXRa (NR concentration 270 nM, RXRa partner concentration 90 nM)
# Summary of the method: as §1
# [7] = tested on: PPARg:RXRa (NR concentration 180 nM, RXRa partner concentration 90 nM)
# Summary of the method: as §1
# [8] = tested on: PPARg:RXRa 270nM:90nM, anti-RXR (NR concentration 270 nM, RXRa partner concentration 90 nM)
# Summary of the method: as §1
# [9] = tested on: PPARg:RXRa 30nM:10nM, anti-RXR (NR concentration 30 nM, RXRa partner concentration 10 nM)
# Summary of the method: as §1
# [10] = tested on: PPARg:RXRa 90nM:30nM, anti-RXR (NR concentration 90 nM, RXRa partner concentration 30 nM)
# Summary of the method: as §1
# [11] = tested on: PPARg:RXRa DBDmut IVT, anti-RXR (DBD mutation: RXRa K156A/R161A, NR concentration 270 nM, RXRa partner concentration 90 nM)
# Summary of the method: as §1
# [12] = tested on: PPARg:RXRa IVT, anti-PPARg (NR concentration 270 nM, RXRa partner concentration 90 nM)
# Summary of the method: as §1
# [13] = tested on: PPARg DBDmut:RXRa IVT, anti-PPARg (DBD mutation: PPARg1 K132A/R137A, NR concentration 270 nM, RXRa partner concentration 90 nM)
# Summary of the method: as §1
# [14] = tested on: PPARg DBDmut IVT, anti-PPARg (DBD mutation: PPARg1 K132A/R137A, NR concentration 270 nM)
# Summary of the method: as §1
# [15] = tested on: PPARg homodimer (NR concentration 180 nM)
# Summary of the method: as §1
# [16] = tested on: PXR:RXRa (NR concentration 270 nM, RXRa partner concentration 90 nM)
# Summary of the method: as §1
# [17] = tested on: PXR homodimer (NR concentration 270 nM)
# Summary of the method: as §1
# [18] = tested on: RARa:RXR (NR concentration 270 nM, RXRa partner concentration 90 nM)
# Summary of the method: as §1
# [19] = tested on: RARa homodimer (NR concentration 270 nM)
# Summary of the method: as §1
# [20] = tested on: RARb:RXRa (NR concentration 270 nM, RXRa partner concentration 90 nM)
# Summary of the method: as §1
Sequence,PBM binding z-score [1],PBM binding z-score [2],PBM binding z-score [3],PBM binding z-score [4],PBM binding z-score [5],PBM binding z-score [6],PBM binding z-score [7],PBM binding z-score [8],PBM binding z-score [9],PBM binding z-score [10],PBM binding z-score [11],PBM binding z-score [12],PBM binding z-score [13],PBM binding z-score [14],PBM binding z-score [15],PBM binding z-score [16],PBM binding z-score [17],PBM binding z-score [18],PBM binding z-score [19],PBM binding z-score [20]
ATCTCTAGGTAAAGATAGGTCAGTGAATGCAAAT,0.743,5.46,1,2.53,0.609,1.87,0.963,1.24,0.668,0.741,2.37,2.45,1.34,1.35,1.17,1.05,0.597,1.52,1.54,1.81
ACTAGCAGGCCAAGCTTGGGTCACTCAAACAAAG,-0.0796,0.111,-0.692,0.455,-0.932,1.22,0.00964,0.21,-0.684,-0.194,1.14,0.724,-0.775,-0.566,0.296,0.742,-0.908,1.66,-1.21,1.77
CCAGACAGATGAAAGGTAACTCAGTCTGGTACGC,-0.273,0.0444,-0.381,0.156,-0.167,0.579,0.879,1.21,0.636,0.829,-0.108,-0.154,-0.0341,-0.512,0.444,0.0908,0.0132,0.186,0.861,0.167
TCTTGTAGATCAACAGGAGTTTAAGAAAGATCGA,-0.268,0.229,-0.339,-0.131,-0.759,0.604,0.0426,1.19,2.22,1.87,1.57,0.487,0.0985,0.197,-0.389,0.514,-0.0735,0.201,-0.584,0.0376
TCTATTAGTTGATTAGGGCTACCGAAACAGCGGA,0.263,0.345,-0.0589,0.351,0.304,0.505,0.0193,2.26,3.84,2.98,1.71,0.487,0.367,0.888,1.29,0.181,0.128,0.22,0.748,0.309
CTCCCAAGGTGAACAAGGTCGTTGATTACTATTC,1.08,1.47,0.177,1.84,-0.42,2.36,0.575,1.07,0.0592,0.823,1.99,2.07,-0.441,-0.154,0.903,2.42,1.92,2.14,-0.0783,2.03
TCTAGCAGGCCAGAGGGTCAATCAAGAGGTACGG,1.44,1.33,-0.494,1.43,-1.31,2.66,1.61,3.01,2.27,2.91,0.793,0.929,-2.08,-0.99,1.31,1.76,-0.442,2.63,-0.831,2.25
CGGCCAAGGTCAATGCTAGGTCAGTGAAAGCATT,6.95,5.47,1.75,4.08,0.00864,5.19,4.4,4.78,1.47,3.21,3.06,3.69,-0.404,-1.18,4.15,4.73,0.802,5.67,0.406,5.24
ACTAGCAGCCCAAGTTTGGGTCACTCAAACAAAG,-0.21,-0.0985,-0.387,0.667,-0.605,0.976,-0.169,0.0773,-0.863,-0.372,-0.54,0.157,-0.825,-0.894,0.227,0.606,-0.424,1.19,-0.533,0.813
CCAGACAGGTGAGAAGGTACCTCAGCCTCGATTA,-0.184,-0.333,-0.205,-0.357,-0.562,0.192,0.408,0.244,-0.397,-0.0819,0.836,0.42,-0.603,-0.799,0.408,-0.434,-0.569,-0.0825,-0.214,0.313
CGTCAAAGTTCAACTAAGGTAAAGTAAAGCACGC,6.88,6.38,3.13,4.16,2.1,5.3,4.8,5.57,2.59,4.36,0.496,2.11,0.89,1.16,3.47,5.32,2.92,4.16,2.06,5.39
TCTAGTTGGTCAAAGGGCACACACTCGAAATGCG,1.38,1.56,0.344,1.48,0.0761,4.28,8.25,7.85,7.7,8.57,2.22,3.89,0.5,0.679,1.73,1.7,0.178,2.72,0.588,2.6
ATCGAGAGGTCGACGAGGTGAGTATACACCGTTT,3,2.28,-0.165,1.65,-0.204,3.36,1.95,2.03,0.529,1.52,0.355,1.71,-0.00601,0.563,0.663,2.43,0.615,2.84,-0.215,2.8
TCGATTAGGTTAGGGGCATTCAGAATGGCGTCGA,0.719,0.542,0.0424,1.5,0.612,1.46,0.358,2.01,2.41,2.22,1.99,0.798,-0.691,0.33,1.07,0.603,0.447,0.692,0.352,1.57
